# From the supplement of paper PMC10849652
# Of roughly 7,900 targets only a part is listed; those with a hit were picked by preference. About 0.6% of all pairs of compound and target were hits. Values without a mark were called inactive.
# Tests used:
# Experiment in all cases: log2 fold change, soluble protein after heating vs DMSO (PISA); higher = thermal stabilisation; K562 cells, 10 uM, 30 min; active = over 0.2 and 3.5 SD of the protein, either way, in both replicates (recomputed)
# [1] = compound: NC(=O)Nc1cc(-c2cccc(F)c2)sc1C(=O)N[C@H]1CCCNC1
# Outline: (§1)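 Aliquots of K562 cells (2×10^6 cells/mL) treated with 10 μM compound for 30 min were heated for 3 min over 48°C-58°C. After pooling and extraction in PBS with 0.5% NP-40 at 4°C, soluble protein from a 21,000xg, 90 min spin was quantified by TMTpro 16plex LC-MS/MS with channel sums equalised. Thermal stability is expressed against control samples, from duplicates, as a log2 fold change.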
# [2] = compound: NC(=O)c1cnc(N[C@@H]2CCCC[C@@H]2N)nc1Nc1cccc(-n2nccn2)c1
# Outline: as §1
# [3] = compound: NC1(c2ccc(-c3nc4ccn5c(=O)[nH]nc5c4cc3-c3ccccc3)cc2)CCC1
# Outline: as §1
# [4] = compound: NCC(=O)Nc1ccc(-n2nc(C(F)(F)F)cc2-c2ccc3c(ccc4ccccc43)c2)cc1
# Outline: as §1
# [5] = compound: Nc1ccccc1NC(=O)c1ccc(CNC(=O)OCc2cccnc2)cc1 [entinostat]
# Outline: as §1
# [6] = compound: O=C(CCCCCCC(=O)Nc1ccccc1)NO [vorinostat]
# Outline: as §1
# [7] = compound: O=C(CCCCCCNC(=O)c1cnc(N(c2ccccc2)c2ccccc2Cl)nc1)NO [citarinostat]
# Outline: as §1
# [8] = compound: O=C(O)c1ccc2c(c1)nc(Nc1cccc(Cl)c1)c1ccncc12 [silmitasertib]
# Outline: as §1
# [9] = compound: O=C1NC(=O)C(c2cnc3ccccn23)=C1c1cn2c3c(cc(F)cc13)CN(C(=O)N1CCCCC1)CC2
# Outline: as §1
# [10] = compound: c1cc(OCCN2CCCCC2)cc(-c2n[nH]c3ccc(-c4nnc[nH]4)cc23)c1
# Outline: as §1
# Sequence of UniProt O95602 (O95602 whole entry, looked up): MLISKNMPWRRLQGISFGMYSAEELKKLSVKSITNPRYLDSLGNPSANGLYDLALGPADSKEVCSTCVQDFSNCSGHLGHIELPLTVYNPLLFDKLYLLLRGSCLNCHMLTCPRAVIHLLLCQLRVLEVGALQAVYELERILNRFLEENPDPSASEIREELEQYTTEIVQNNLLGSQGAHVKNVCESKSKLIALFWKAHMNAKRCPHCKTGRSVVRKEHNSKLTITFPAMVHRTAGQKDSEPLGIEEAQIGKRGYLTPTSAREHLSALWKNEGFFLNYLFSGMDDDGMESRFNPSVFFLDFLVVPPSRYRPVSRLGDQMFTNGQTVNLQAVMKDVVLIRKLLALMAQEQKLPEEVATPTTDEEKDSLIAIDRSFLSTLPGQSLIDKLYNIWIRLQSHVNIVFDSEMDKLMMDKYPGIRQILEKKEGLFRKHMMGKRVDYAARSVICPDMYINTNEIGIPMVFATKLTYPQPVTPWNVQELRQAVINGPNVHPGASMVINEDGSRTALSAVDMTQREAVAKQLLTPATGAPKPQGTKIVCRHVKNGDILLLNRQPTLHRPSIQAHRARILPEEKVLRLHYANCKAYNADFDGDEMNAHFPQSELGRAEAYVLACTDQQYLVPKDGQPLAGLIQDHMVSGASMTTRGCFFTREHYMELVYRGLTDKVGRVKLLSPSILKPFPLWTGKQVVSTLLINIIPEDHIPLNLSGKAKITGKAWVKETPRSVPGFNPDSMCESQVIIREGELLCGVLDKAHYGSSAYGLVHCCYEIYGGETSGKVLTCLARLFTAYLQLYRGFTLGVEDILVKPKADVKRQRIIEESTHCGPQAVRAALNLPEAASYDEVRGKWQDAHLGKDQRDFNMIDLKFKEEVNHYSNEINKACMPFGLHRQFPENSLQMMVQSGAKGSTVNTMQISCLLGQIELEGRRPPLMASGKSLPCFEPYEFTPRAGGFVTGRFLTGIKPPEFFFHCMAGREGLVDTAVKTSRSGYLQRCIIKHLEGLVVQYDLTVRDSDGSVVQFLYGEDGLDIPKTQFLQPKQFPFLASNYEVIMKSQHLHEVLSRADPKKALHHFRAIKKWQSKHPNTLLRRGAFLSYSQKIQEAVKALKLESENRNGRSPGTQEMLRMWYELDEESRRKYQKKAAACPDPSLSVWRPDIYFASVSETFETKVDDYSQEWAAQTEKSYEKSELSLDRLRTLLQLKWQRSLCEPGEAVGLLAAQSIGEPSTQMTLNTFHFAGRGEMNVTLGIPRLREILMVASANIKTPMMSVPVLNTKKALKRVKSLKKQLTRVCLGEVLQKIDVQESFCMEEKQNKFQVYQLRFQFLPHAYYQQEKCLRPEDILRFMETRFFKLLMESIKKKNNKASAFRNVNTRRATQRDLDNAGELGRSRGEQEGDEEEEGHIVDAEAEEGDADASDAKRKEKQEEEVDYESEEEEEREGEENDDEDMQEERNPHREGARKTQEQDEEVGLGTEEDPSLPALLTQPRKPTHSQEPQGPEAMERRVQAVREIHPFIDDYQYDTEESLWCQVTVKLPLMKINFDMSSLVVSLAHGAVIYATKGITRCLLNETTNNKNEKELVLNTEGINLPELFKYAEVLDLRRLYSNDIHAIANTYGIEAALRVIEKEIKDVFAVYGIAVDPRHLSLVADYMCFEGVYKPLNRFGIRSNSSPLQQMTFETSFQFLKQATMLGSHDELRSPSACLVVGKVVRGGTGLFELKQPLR
# Sequence of UniProt Q04759 (Q04759 whole entry, looked up): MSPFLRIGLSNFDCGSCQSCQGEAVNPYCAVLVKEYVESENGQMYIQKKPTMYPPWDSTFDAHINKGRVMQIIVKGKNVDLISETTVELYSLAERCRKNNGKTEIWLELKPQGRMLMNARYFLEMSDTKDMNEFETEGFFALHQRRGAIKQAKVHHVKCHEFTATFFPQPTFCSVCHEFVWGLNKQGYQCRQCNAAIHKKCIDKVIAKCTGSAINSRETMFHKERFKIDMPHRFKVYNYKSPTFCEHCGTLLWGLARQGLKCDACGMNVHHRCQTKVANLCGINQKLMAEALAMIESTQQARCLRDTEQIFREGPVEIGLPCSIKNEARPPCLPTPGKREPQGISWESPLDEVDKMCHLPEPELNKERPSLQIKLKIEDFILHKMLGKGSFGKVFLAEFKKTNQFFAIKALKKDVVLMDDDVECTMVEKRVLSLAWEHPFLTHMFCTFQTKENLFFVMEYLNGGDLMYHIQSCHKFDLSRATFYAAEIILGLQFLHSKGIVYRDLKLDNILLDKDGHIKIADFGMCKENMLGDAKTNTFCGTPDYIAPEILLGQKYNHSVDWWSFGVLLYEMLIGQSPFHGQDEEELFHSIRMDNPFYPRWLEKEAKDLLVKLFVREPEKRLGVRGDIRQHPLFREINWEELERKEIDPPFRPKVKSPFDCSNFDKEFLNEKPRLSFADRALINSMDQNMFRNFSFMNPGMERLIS
# Sequence of UniProt O75439 (O75439 whole entry, looked up): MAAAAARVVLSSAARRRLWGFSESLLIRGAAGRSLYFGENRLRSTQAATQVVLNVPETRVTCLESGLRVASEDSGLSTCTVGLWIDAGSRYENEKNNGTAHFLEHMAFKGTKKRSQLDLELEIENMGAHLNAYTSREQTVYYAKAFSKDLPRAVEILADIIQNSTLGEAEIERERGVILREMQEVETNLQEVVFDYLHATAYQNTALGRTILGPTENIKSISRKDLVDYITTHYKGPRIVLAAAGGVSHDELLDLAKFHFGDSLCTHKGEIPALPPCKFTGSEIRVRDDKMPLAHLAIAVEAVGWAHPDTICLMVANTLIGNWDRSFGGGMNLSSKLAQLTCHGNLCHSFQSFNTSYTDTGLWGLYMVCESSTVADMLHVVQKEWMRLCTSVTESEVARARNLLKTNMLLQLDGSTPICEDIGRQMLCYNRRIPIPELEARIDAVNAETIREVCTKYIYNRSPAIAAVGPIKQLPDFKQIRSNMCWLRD
# Sequence of UniProt Q29RF7 (Q29RF7 whole entry, looked up): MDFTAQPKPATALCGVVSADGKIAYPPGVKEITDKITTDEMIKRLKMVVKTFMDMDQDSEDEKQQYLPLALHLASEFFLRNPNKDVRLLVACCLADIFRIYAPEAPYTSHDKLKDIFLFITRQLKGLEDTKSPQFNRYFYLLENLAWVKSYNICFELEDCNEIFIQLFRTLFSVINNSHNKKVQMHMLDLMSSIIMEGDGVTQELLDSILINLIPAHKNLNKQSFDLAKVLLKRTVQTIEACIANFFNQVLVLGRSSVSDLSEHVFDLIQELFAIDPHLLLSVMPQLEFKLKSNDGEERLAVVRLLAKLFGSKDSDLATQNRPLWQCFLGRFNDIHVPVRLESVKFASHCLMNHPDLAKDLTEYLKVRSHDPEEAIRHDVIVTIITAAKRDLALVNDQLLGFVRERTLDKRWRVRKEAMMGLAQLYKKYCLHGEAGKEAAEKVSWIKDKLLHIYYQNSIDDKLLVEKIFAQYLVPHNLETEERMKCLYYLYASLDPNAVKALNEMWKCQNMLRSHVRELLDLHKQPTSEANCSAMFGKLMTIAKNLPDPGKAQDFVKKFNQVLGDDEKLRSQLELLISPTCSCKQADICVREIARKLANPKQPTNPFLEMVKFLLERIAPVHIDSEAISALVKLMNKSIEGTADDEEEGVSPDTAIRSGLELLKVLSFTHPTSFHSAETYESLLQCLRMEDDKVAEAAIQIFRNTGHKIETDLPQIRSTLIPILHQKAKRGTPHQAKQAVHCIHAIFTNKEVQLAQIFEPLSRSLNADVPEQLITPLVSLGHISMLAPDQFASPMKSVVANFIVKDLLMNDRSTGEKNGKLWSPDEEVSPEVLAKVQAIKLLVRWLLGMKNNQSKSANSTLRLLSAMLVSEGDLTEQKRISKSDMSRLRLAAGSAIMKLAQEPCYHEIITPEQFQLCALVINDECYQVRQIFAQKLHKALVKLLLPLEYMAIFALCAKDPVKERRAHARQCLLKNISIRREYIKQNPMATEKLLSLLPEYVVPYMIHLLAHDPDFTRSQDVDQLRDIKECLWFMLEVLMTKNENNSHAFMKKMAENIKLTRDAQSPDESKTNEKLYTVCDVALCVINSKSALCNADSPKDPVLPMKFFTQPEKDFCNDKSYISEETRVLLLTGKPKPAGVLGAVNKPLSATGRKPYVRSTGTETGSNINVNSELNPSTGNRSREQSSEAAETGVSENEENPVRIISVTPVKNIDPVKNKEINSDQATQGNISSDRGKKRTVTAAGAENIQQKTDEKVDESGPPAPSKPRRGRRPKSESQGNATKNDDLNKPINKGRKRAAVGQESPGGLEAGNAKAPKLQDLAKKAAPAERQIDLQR
# Sequence of UniProt P53801 (P53801 whole entry, looked up): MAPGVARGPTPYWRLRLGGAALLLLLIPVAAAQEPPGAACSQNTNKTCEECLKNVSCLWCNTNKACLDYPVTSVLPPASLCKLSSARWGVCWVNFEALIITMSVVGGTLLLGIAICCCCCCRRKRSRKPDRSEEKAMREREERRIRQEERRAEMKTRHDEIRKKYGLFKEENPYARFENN
# Sequence of UniProt O95453 (O95453 whole entry, looked up): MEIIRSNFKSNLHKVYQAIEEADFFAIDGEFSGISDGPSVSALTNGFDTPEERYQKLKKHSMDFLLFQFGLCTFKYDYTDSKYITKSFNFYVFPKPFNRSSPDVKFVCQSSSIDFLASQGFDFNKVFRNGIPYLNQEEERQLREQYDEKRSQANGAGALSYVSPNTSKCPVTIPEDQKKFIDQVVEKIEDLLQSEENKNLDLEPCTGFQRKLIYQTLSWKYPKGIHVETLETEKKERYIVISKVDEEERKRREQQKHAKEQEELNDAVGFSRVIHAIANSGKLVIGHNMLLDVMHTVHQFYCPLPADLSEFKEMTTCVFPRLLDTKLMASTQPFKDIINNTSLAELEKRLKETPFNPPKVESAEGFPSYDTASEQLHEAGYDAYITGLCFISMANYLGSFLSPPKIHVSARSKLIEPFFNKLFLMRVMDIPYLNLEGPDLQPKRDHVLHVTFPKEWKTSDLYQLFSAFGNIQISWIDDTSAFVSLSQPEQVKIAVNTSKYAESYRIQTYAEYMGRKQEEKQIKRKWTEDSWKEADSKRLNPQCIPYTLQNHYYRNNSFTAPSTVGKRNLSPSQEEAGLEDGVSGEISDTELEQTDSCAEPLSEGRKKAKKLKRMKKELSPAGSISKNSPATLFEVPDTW
Target,log2 fold change [1],log2 fold change [2],log2 fold change [3],log2 fold change [4],log2 fold change [5],log2 fold change [6],log2 fold change [7],log2 fold change [8],log2 fold change [9],log2 fold change [10]
POLR2I (UniProt P36954),-0.025,0.115,0.102,0.067,0.114,-0.243,-0.09,0.028,-0.091,-0.005
PIKFYVE (UniProt Q9Y2I7),0.029,-0.055,-0.256,-0.072,0.09,0.021,-0.047,0.006,-0.069,-0.08
PGGT1B (UniProt P53609),-0.048,-0.014,-0.062,-0.021,-0.047,-0.046,0.038,0.021,0.02,-0.042
PMPCB (UniProt O75439),-0.03,0.024,-0.02,0.023,-0.043,-0.009,0.037,-0.103,-0.012,0.023
PYGB (UniProt P11216),0.209,-0.077,-0.018,-0.041,-0.003,0.063,0.033,-0.005,-0.105,-0.105
PCK2 (UniProt Q16822),0,0,-0.029,-0.013,0.005,0.004,0.013,-0.025,-0.148,-0.032
PTGES3 (UniProt Q15185),-0.043,-0.006,-0.123,0.017,0.075,0.002,0.111,-0.002,-0.142,0.054
PDS5A (UniProt Q29RF7),-0.076,-0.024,-0.061,0.018,0.306,0.062,0.068,0.017,-0.103,-0.075
PTTG1IP (UniProt P53801),-0.033,0.026,-0.222,0.065,0.12,-0.077,-0.017,0.083,0.017,0.07
POLR1A (UniProt O95602),0.044,0.012,-0.208,0.172,-0.012,0.098,0.018,0.033,0.036,0.045
PTGR2 (UniProt Q8N8N7),-0.039,-0.077,0.123,-0.164,-0.05,-0.149,0.009,-0.011,0.611 (active),0.231
PC (UniProt P11498),-0.025,0.027,-0.084,0.004,-0.003,-0.044,0.053,-0.122,-0.099,0.112
PPIL1 (UniProt Q9Y3C6),-0.054,0.059,0.008,-0.074,-0.001,-0.013,0.015,0.075,0.001,-0.051
PECAM1 (UniProt P16284),0.005,0.092,0.034,0.053,-0.13,-0.057,0.033,-0.039,-0.064,-0.023
PNPLA8 (UniProt Q9NP80),-0.035,0.007,-0.038,-0.038,-0.031,0.111,0.049,-0.036,-0.017,-0.052
PITRM1 isoform 2 (UniProt Q5JRX3),0.116,-0.077,-0.051,-0.061,0.097,0.089,0.104,-0.045,0.05,0.096
PRKCQ (UniProt Q04759),-0.337 (active),-0.135,-0.198,-0.052,0.002,0.035,0.001,0.002,-0.021,-0.187
PARN (UniProt O95453),0.012,-0.042,-0.1,-0.087,0.015,0.03,0.056,0.028,-0.069,-0.082
PRKCG (UniProt P05129),-0.064,-0.043,-0.086,0.068,0.117,0.109,0.193,0.062,-0.229,0.082
PIP4K2C (UniProt Q8TBX8),0.016,0.192,-0.125,0.293,-0.027,-0.071,-0.036,0.497,0.12,0.036
PCGF2 (UniProt P35227),-0.164,-0.125,-0.048,-0.025,0.114,-0.059,0.134,0.051,-0.069,-0.022
